Measurements: PubChem BioAssay (EPA / NIEHS)
Several values for one entry are separate records, joined by “and”; a condition that tells them apart may be missing. Identical values can stand only once. Inconclusive results are not listed. Some compounds were tested as several samples or in several runs, with calls that do not always agree. Activity calls are given as the source filed them. The calls were made as follows, unless noted: active = hit-call score of the fitted dose curve at least 0.9, where 1 is the maximum; inactive = score below 0.9.

How the values were obtained:
[1] = read-out: E-selectin (Homo sapiens) (UniProt P16581); assay: BSK_3C_Eselectin: BioMAP Diversity Plus: 3C Assay for Eselectin Biomarker Activity (AID 2283015); settings: primary human endothelial cells (HUVEC); actives raise or lower the signal
Summary of the method: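 HUVEC, 3C stimulation; compound exposure 24 h; E-selectin by ELISA; gain- or loss-of-signal fitted bidirectionally vs DMSO baseline.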

[2] = read-out: Monocyte Chemoattractant Protein-1 (MCP1), CCL2 (gene 6347); assay: BSK_3C_MCP1: BioMAP Diversity Plus: 3C Assay for Monocyte Chemoattractant Protein-1 (MCP1) Biomarker Activity (AID 2283017); settings: primary human endothelial cells (HUVEC); actives raise or lower the signal
Summary of the method: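 HUVEC, 3C system; 24 h chemical exposure; MCP-1 by ELISA; bidirectional curve fit vs DMSO baseline.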

[3] = read-out: Monocyte Chemoattractant Protein-1 (MCP1), CCL2 (gene 6347); assay: BSK_4H_MCP1: BioMAP Diversity Plus: 4H Assay for Monocyte Chemoattractant Protein-1 (MCP1) Biomarker Activity (AID 2283018); settings: primary human endothelial cells (HUVEC); actives raise or lower the signal
Summary of the method: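 ELISA of MCP-1 (CCL2) 24 h after chemical dosing of HUVEC in the BioMAP 4H system. Gain or loss versus DMSO fitted; parallel SRB staining (560 nm) tracked overt cytotoxicity.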

[4] = read-out: Human Leukocyte Antigen - DR isotype (HLADR), HLA-DRA (gene 3122); assay: BSK_3C_HLADR: BioMAP Diversity Plus: 3C Assay for Human Leukocyte Antigen - DR isotype (HLADR) Biomarker Activity (AID 2283019); settings: primary human endothelial cells (HUVEC); actives raise or lower the signal
Summary of the method: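 HUVEC, 3C stimulation, 24 h post-dose; HLA-DR by ELISA; bidirectional curve fit vs DMSO baseline; gain or loss of signal scored.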

[5] = read-out: Interleukin-8 (IL8), CXCL8 (gene 3576); assay: BSK_3C_IL8: BioMAP Diversity Plus: 3C Assay for Interleukin-8 (IL8) Biomarker Activity (AID 2283020); settings: primary human endothelial cells (HUVEC); actives raise or lower the signal
Summary of the method: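 IL-8 was measured by ELISA in HUVEC cultures 24 h after chemical dosing, with gain or loss of signal fitted relative to DMSO. Parallel SRB total-protein staining tracked overt cytotoxicity.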

[6] = read-out: Monokine induced gamma interferon (MIG), CXCL9 (gene 4283); assay: BSK_3C_MIG: BioMAP Diversity Plus: 3C Assay for Monokine induced gamma interferon (MIG) Biomarker Activity (AID 2283021); settings: primary human endothelial cells (HUVEC); actives raise or lower the signal;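 as to AC50: MIG protein level measured by immunoassay in the treated endothelial cultures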
Summary of the method: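 ELISA measurement of MIG in human umbilical vein endothelial cells 24 h after treatment. Cytotoxicity tracked by SRB staining in parallel cultures; gain or loss of signal fitted relative to DMSO.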

[7] = target: human Vitamin D Receptor (VDR), VDR (gene 7421) (UniProt P11473); assay: ATG_VDR_TRANS: Attagene TRANS-FACTORIAL HepG2 Assay for human Vitamin D Receptor (VDR) (AID 2283022; active = hit-call score of the fitted dose curve at least 0.9, where 1 is the maximum)
Summary of the method: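 RT-PCR/capillary electrophoresis read-out of reporter mRNA induction in transiently transfected HepG2; 24 h dosing; chimeric NR-Gal4 (TRANS format); gain-of-signal fit against DMSO baseline.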

[8] = BSK_3C_SRB: Viability Assessment in the BioMAP Diversity Plus: 3C Assay (AID 2283023); settings: primary human endothelial cells (HUVEC);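 also: fitted both ways against DMSO so a hit may be signal rise or drop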
Summary of the method: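 HUVEC, 24 h post-dose; 10% TCA fix, 0.1% SRB stain, A560 nm. Bidirectional curve fit vs DMSO negative control.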

[9] = read-out: Matrix Metallopeptidase 1 (MMP1), MMP1 (gene 4312); assay: BSK_BE3C_MMP1: BioMAP Diversity Plus: BE3C Assay for Matrix Metallopeptidase 1 (MMP1) Biomarker Activity (AID 2283024); settings: primary human bronchial epithelial cells; actives raise or lower the signal
Summary of the method: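 ELISA measurement of MMP-1 after 24 h compound exposure of primary human bronchial epithelial cells. Changes in either direction fitted relative to DMSO; parallel SRB staining checked overt cytotoxicity.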

[10] = BSK_3C_Vis: BioMAP Diversity Plus: 3C Assay for Morphology Visualization (AID 2283025); settings: primary human endothelial cells (HUVEC);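 also: fitted both ways so gain or loss versus DMSO counts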;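 as to AC50: light microscopy image of cell morphology used as background control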
Summary of the method: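 Light-microscopy visualization of HUVEC cultures at 24 h post-treatment, with DMSO as baseline for bidirectional fitting.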

[11] = read-out: Pselectin, SELP (gene 6403); assay: BSK_4H_Pselectin: BioMAP Diversity Plus: 4H Assay for Pselectin Biomarker Activity (AID 2283026); settings: primary human endothelial cells (HUVEC); actives raise or lower the signal
Summary of the method: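 ELISA of surface P-selectin on HUVEC, 24 h after dosing, with parallel SRB staining (0.1% after 10% TCA fixation, 560 nm) for overt cytotoxicity. Activity fitted in both directions relative to DMSO.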

[12] = BSK_4H_SRB: Viability Assessment in the BioMAP Diversity Plus: 4H Assay (AID 2283027); settings: primary human endothelial cells (HUVEC);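 also: cells exposed to compound for 24 h before staining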;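 as to AC50: curves fitted both ways versus DMSO so AC50 may be loss or gain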
Summary of the method: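 Cytotoxicity read-out in primary human endothelial cells: after 24 h compound exposure, cells were TCA-fixed (10%), stained with 0.1% SRB and absorbance taken at 560 nm. Values fitted in both directions relative to DMSO.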

[13] = BSK_BE3C_SRB: Viability Assessment in the BioMAP Diversity Plus: BE3C Assay (AID 2283028); settings: primary human bronchial epithelial cells;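 as to AC50: fitted both ways so AC50 may mark signal gain or loss versus DMSO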
Summary of the method: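 Primary human bronchial epithelium; chemical dosing, 24 h; 10% TCA fix, 0.1% SRB stain, A560; bidirectional fit vs DMSO baseline.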

[14] = read-out: Thrombomodulin, THBD (gene 7056); assay: BSK_3C_Thrombomodulin: BioMAP Diversity Plus: 3C Assay for Thrombomodulin Biomarker Activity (AID 2283029); settings: primary human endothelial cells (HUVEC); actives raise or lower the signal
Summary of the method: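 ELISA measurement of thrombomodulin on HUVEC surface 24 h after chemical dosing; activity fitted in both directions relative to DMSO vehicle.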

[15] = read-out: Urokinase-type plasminogen activator receptor (uPAR), PLAUR (gene 5329); assay: BSK_4H_uPAR: BioMAP Diversity Plus: 4H Assay for Urokinase-type plasminogen activator receptor (uPAR) Biomarker Activity (AID 2283030); settings: primary human endothelial cells (HUVEC); actives raise or lower the signal
Summary of the method: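 HUVEC, 24 h post-dose; uPAR by ELISA; bidirectional fit vs DMSO baseline.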

[16] = read-out: Human Leukocyte Antigen - DR isotype (HLADR), HLA-DRA (gene 3122); assay: BSK_BE3C_HLADR: BioMAP Diversity Plus: BE3C Assay for Human Leukocyte Antigen - DR isotype (HLADR) Biomarker Activity (AID 2283032); settings: primary human bronchial epithelial cells; actives raise or lower the signal
Summary of the method: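 Cell-surface HLA-DR ELISA readout at 24 h after dosing in the BE3C primary human lung bronchial epithelial system; gain or loss of signal against DMSO, with parallel sulforhodamine B staining of total protein for overt cytotoxicity.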

[17] = read-out: Vascular cell adhesion molecule 1 (VCAM1), VCAM1 (gene 7412); assay: BSK_4H_VCAM1: BioMAP Diversity Plus: 4H Assay for Vascular cell adhesion molecule 1 (VCAM1) Biomarker Activity (AID 2283033); settings: primary human endothelial cells (HUVEC); actives raise or lower the signal
Summary of the method: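 VCAM-1 ELISA read 24 h after chemical dosing of HUVEC in the BioMAP 4H system, with gain or loss of signal fitted relative to DMSO. Parallel SRB staining (560 nm) checked overt cytotoxicity.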

[18] = read-out: Vascular endothelial growth factor receptor 2 (Homo sapiens) (UniProt P35968); assay: BSK_4H_VEGFRII: BioMAP Diversity Plus: 4H Assay for Vascular endothelial growth factor receptor 2 (VEGFR2) Biomarker Activity (AID 2283031); settings: primary human endothelial cells (HUVEC); actives raise or lower the signal;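 as to AC50: cell-surface VEGFR2 protein level quantified by ELISA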
Summary of the method: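 HUVEC (human primary), 4H system; 24 h post-dose; VEGFRII by ELISA; bidirectional curve fit vs DMSO baseline; gain or loss of signal scored.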

[19] = read-out: Interferon-gamma inducible Protein 10 (IP10), CXCL10 (gene 3627); assay: BSK_BE3C_IP10: BioMAP Diversity Plus: BE3C Assay for Interferon-gamma inducible Protein 10 (IP10) Biomarker Activity (AID 2283034); settings: primary human bronchial epithelial cells; actives raise or lower the signal
Summary of the method: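 IP-10 quantified by ELISA in human primary bronchial epithelial cell cultures at 24 hours post-dosing. Gain or loss of signal fitted relative to DMSO; parallel SRB staining assessed overt cytotoxicity.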

[20] = read-out: Interleukin-1 alpha (IL1a), IL1A (gene 3552); assay: BSK_BE3C_IL1a: BioMAP Diversity Plus: BE3C Assay for Interleukin-1 alpha (IL1a) Biomarker Activity (AID 2283016); settings: primary human bronchial epithelial cells; actives raise or lower the signal
Summary of the method: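 IL-1a measured by ELISA after 24 h treatment of human primary bronchial epithelial cells, with gain or loss of signal fitted versus DMSO. Parallel cultures stained with SRB gauge overt cytotoxicity.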

Measured: AC50

Chain of human Vitamin D Receptor (VDR), VDR (gene 7421) (P11473 whole entry, looked up, the tested form may be a part): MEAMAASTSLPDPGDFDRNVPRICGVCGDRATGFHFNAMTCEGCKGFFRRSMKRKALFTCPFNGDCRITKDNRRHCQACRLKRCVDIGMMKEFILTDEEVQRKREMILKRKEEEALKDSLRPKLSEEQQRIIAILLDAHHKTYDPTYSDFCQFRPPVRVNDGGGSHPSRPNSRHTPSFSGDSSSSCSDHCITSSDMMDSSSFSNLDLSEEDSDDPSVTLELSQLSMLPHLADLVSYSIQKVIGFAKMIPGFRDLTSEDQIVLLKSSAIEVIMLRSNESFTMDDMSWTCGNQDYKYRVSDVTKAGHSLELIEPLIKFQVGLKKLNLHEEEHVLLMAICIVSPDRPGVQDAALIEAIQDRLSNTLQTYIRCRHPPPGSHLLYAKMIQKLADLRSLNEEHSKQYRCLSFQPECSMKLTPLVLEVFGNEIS
Chain of E-selectin (Homo sapiens) (P16581 whole entry, looked up): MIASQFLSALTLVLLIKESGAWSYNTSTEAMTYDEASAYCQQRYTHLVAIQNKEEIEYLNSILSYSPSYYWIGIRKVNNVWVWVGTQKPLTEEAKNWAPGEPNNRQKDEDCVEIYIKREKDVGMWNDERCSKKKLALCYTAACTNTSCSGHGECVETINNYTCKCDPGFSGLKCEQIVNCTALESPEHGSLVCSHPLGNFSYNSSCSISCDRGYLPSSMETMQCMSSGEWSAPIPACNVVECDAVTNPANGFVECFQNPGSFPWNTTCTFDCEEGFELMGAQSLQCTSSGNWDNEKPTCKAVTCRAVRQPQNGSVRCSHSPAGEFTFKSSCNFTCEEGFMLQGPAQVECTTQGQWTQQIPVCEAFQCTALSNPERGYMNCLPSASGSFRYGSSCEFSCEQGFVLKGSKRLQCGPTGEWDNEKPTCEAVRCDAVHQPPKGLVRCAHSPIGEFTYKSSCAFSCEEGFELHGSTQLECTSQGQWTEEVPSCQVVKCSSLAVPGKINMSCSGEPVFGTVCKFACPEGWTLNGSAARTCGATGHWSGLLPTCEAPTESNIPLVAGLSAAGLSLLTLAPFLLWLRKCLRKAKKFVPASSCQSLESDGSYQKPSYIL

CCNc1nc(NC(C)(C)C)nc(SC)n1
active: [4] 20 µM
inactive: [1] | [2] | [3] | [5] | [6] | [7] | [8] | [9] | [10] | [11] | [12] | [13] | [14] | [15] | [16] | [17]

COc1cc(-c2ccc(N)c(OC)c2)ccc1N
active: [2] 30 µM | [4] 25.5 µM | [5] 14.4 µM | [9] 4.7 µM
inactive: [1] | [2] | [3] | [4] | [5] | [6] | [7] | [8] | [9] | [10] | [11] | [12] | [13] | [18] | [16] | [17] | [19]

CCOP(=S)(OCC)Oc1ccc(S(C)=O)cc1 (stereo not given)
inactive: [1] | [20] | [2] | [4] | [5] | [6] | [8] | [9] | [11] | [12] | [13] | [15] | [18] | [16] | [17] | [19]

CC(=O)C(Cl)C(=O)N(C)C (stereo not given)
inactive: [6] | [7] | [8] | [9] | [12] | [13] | [14] | [18]
active: [1] 20 µM | [20] 20 µM | [2] 20 µM | [5] 11.7 µM | [11] 15.6 µM | [16] 26.9 µM

CC(=O)OC(c1ccccc1)C(Cl)(Cl)Cl (stereo not given)
inactive: [1] | [20] | [2] | [4] | [5] | [6] | [8] | [9] | [11] | [12] | [13] | [18] | [16] | [19]

Cn1sc(Cl)cc1=O
inactive: [1] | [20] | [2] | [3] | [5] | [6] | [8] | [9] | [12] | [13] | [14] | [18] | [16]
active: [4] 29.9 µM | [11] 9.68 µM

O=C(O)C(F)(F)C(F)(F)C(F)(F)C(F)(F)C(F)(F)C(F)(F)C(F)(F)C(F)(F)C(F)(F)C(F)(F)F
inactive: [1] | [2] | [4] | [5] | [6] | [7] | [8] | [11] | [12] | [15] | [18]
active: [1] 30.5 µM | [20] 25.3 µM and 5.25 µM and 5.23 µM | [2] 30.7 µM | [4] 29.7 µM | [5] 29 µM | [6] 35.3 µM | [8] 29.4 µM | [9] 29.3 µM and 5.53 µM and 5.54 µM | [11] 31 µM | [12] 31.8 µM | [13] 25.5 µM and 2.72 µM and 4.77 µM | [15] 32.1 µM | [16] 9.29 µM and 4.71 µM and 4.92 µM | [19] 8.5 µM and 2.27 µM and 2.29 µM

CC(C)(c1ccccc1)c1ccc(O)c(C(C)(C)c2ccccc2)c1
inactive: [7]
active: [1] 10.6 µM | [2] 10.8 µM | [3] 7.28 µM | [4] 7.99 µM | [5] 10.1 µM | [6] 10.5 µM | [8] 8.56 µM | [9] 32.3 µM | [10] 5.31 µM | [11] 6.57 µM | [12] 8.09 µM | [13] 25.6 µM | [18] 7.22 µM | [16] 13.6 µM | [17] 8.48 µM

Cc1ccccc1N
inactive: [1] | [20] | [2] | [4] | [5] | [6] | [8] | [9] | [10] | [11] | [12] | [13] | [14] | [15] | [18] | [16]

O=C(O)C(F)(F)C(F)(F)C(F)(F)C(F)(F)C(F)(F)C(F)(F)F
inactive: [1] | [20] | [2] | [3] | [4] | [5] | [6] | [7] | [8] | [9] | [11] | [12] | [13] | [14] | [18] | [16] | [17]
active: [5] 13.9 µM | [9] 13.6 µM

CC(C)(C)CC(C)(C)c1ccc(O)cc1
inactive: [7] | [14] | [18]
active: [1] 7.99 µM | [2] 9.66 µM | [3] 6.54 µM | [4] 6.4 µM | [5] 10.1 µM | [6] 12.4 µM | [8] 7.28 µM | [9] 33.7 µM | [11] 11.4 µM | [12] 9.01 µM | [13] 13.3 µM | [16] 19.3 µM | [19] 16.6 µM

NC(=S)Nc1ccccc1
inactive: [1] | [20] | [2] | [4] | [5] | [6] | [7] | [8] | [9] | [11] | [12] | [13] | [14] | [18] | [16] | [19]

ClCC(Cl)CCl
inactive: [1] | [2] | [3] | [4] | [5] | [6] | [7] | [8] | [9] | [11] | [12] | [13] | [18] | [16] | [19]
